Source: PubChem BioAssay AID1159580 (chemical genetic matrix, 2015)
Hit rate of the full screen: of about 5,500 compounds, about 2,000 (36%) were called active. Inconclusive results (about 18%) are left out. No stated cut-off is given here; in the data, active means normalized growth mostly below about 0.91 (no sharp cut-off); inconclusive means no clear call, values can overlap the other calls; inactive means mostly above about 0.92. The list shows a part of the results.

Assay: chemical genetic growth profiling, strain panel (AID 1159580);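 further: tested at 20 µM; growth read once vehicle control cultures reached saturation at 30 °C; 1 = growth at the plate median or of vehicle wells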
Settings: growth OD
[1] = S. cerevisiae deletion strains, locus YAL013W, strain DEP1, stronger effect = lower value
[2] = S. cerevisiae deletion strains, locus YBR229C, strain ROT2, stronger effect = lower value
[3] = S. cerevisiae deletion strains, locus YCL061C, strain MRC1, stronger effect = lower value
[4] = S. cerevisiae deletion strains, locus YDL101C, strain DUN1, stronger effect = lower value
[5] = S. cerevisiae deletion strains, locus YDL134C, strain PPH21, stronger effect = lower value
[6] = S. cerevisiae deletion strains, locus YDR150W, strain NUM1, stronger effect = lower value
[7] = S. cerevisiae deletion strains, locus YEL061C, strain CIN8, stronger effect = lower value
[8] = S. cerevisiae deletion strains, locus YGR078C, strain PAC10, stronger effect = lower value
[9] = S. cerevisiae deletion strains, locus YHR030C, strain SLT2, stronger effect = lower value
[10] = S. cerevisiae deletion strains, locus YHR087W, strain rtc3, stronger effect = lower value
[11] = S. cerevisiae deletion strains, locus YJR043C, strain POL32, stronger effect = lower value
[12] = S. cerevisiae deletion strains, locus YJR075W, strain HOC1, stronger effect = lower value
[13] = S. cerevisiae deletion strains, locus YKL190W, strain CNB1, stronger effect = lower value
[14] = S. cerevisiae deletion strains, locus YLR039C, strain RIC1, stronger effect = lower value
[15] = S. cerevisiae deletion strains, locus YLR058C, strain SHM2 (second series), stronger effect = lower value
[16] = S. cerevisiae deletion strains, locus YLR085C, strain ARP6, stronger effect = lower value
[17] = S. cerevisiae deletion strains, locus YLR262C, strain YPT6, stronger effect = lower value
[18] = S. cerevisiae deletion strains, locus YML094W, strain GIM5, stronger effect = lower value
[19] = S. cerevisiae deletion strains, locus YMR219W, strain ESC1, stronger effect = lower value
[20] = S. cerevisiae deletion strains, locus YMR263W, strain SAP30, stronger effect = lower value
[21] = S. cerevisiae deletion strains, locus YNL153C, strain GIM3, stronger effect = lower value
[22] = S. cerevisiae deletion strains, locus YNL298W, strain CLA4 (second series), stronger effect = lower value
[23] = S. cerevisiae deletion strains, locus YNL322C, strain KRE1, stronger effect = lower value
[24] = S. cerevisiae deletion strains, locus YNR030W, strain Alg12, stronger effect = lower value
[25] = S. cerevisiae deletion strains, locus YOL006C, strain TOP1, stronger effect = lower value
[26] = S. cerevisiae deletion strains, locus YPL055C, strain LGE1, stronger effect = lower value
[27] = S. cerevisiae deletion strains, locus YPL241C, strain CIN2, stronger effect = lower value
[28] = S. cerevisiae deletion strains, locus YPR135W, strain CTF4, stronger effect = lower value
[29] = S. cerevisiae strains, strain wild type, stronger effect = lower value

Measured: normalized growth

Cn1c(SCc2ccccc2)nnc1-c1ccc2ncccc2c1
inactive: [1] 1 | [2] 0.997 | [3] 1.01 | [4] 0.986 | [5] 1.01 | [6] 0.902 | [7] 0.987 | [8] 1 | [9] 1.18 | [10] 0.999 | [11] 0.997 | [12] 0.991 | [13] 0.994 | [14] 1.1 | [15] 0.997 | [16] 1.05 | [17] 1.1 | [18] 1.01 | [19] 0.999 | [20] 0.989 | [21] 0.997 | [22] 1.07 | [23] 0.992 | [24] 1.02 | [25] 1.01 | [26] 0.99 | [27] 1.02 | [28] 1.08
active: S. cerevisiae deletion strains, locus YMR307W, strain GAS1, stronger effect = lower value 1.41 [resistant]

Cn1c(SCC(=O)N2CCOCC2)nnc1-c1ccc2ncccc2c1
inactive: [1] 0.996 | [2] 1.01 | [3] 1.02 | [4] 1.03 | [5] 0.963 | [6] 0.929 | [7] 1.03 | [8] 1.02 | [9] 1.08 | [10] 1.01 | [11] 1.01 | [12] 1.03 | [14] 0.971 | [15] 0.995 | [16] 1.1 | [17] 0.942 | [18] 1.06 | [19] 1 | [20] 1 | [21] 1 | [22] 1.03 | [23] 0.992 | [24] 1.03 | [25] 1.03 | [26] 1.04 | [27] 1.05 | [28] 1.03 | [29] 0.984

CCOC(=O)c1cnc2n(c1=O)CCS2
inactive: [1] 1.02 | [2] 0.997 | [4] 1.05 | [6] 0.965 | [7] 1.04 | [8] 1.04 | [9] 1.1 | [10] 1.02 | [11] 0.999 | [12] 1.01 | [13] 0.996 | [14] 0.99 | [15] 0.995 | [16] 1.06 | [17] 0.996 | [19] 0.999 | [20] 1 | S. cerevisiae deletion strains, locus YNL128W, strain TEP1, stronger effect = lower value 0.997 | [21] 1.02 | [22] 1.03 | [23] 1.01 | [24] 1.08 | [25] 1.07 | [26] 0.987 | [27] 1.01 | [28] 1.12 | [29] 0.975
active: [18] 1.13 [resistant]
